{
  "source": "PubChem BioAssay AID2116",
  "about": "(The Scripps Research Institute Molecular Screening Center, 2009)",
  "note": "Unmarked numbers belong to inactive results. Calls of active or inactive are those of the source. No rule for the calls is given here.",
  "data": [
    {"target": "Mucolipin-2 (Homo sapiens) (UniProt Q8IZK6)", "assay": "TRPML3 and TRPML2 channel agonists, cell-based, patch clamp, Fura-2 profiling panel (AID 2116)", "settings": "HEK293 cells, TRPML2 Fura-2 Imaging; at 10 µM; hits give high values", "values": [
      {"compound": "O=S(=O)(Nc1ccccc1N1CCOCC1)c1ccc(Cl)s1", "activation": "7.14%"},
      {"compound": "Cc1ccc(S(=O)(=O)Nc2ccccc2-c2ccccc2)cc1", "activation": "< 1%"},
      {"compound": "O=S(=O)(Nc1ccccc1N1CCCCC1)c1ccc(Cl)s1", "activation": "< 1%"},
      {"compound": "O=S(=O)(NC1CCCCC1N1CCOCC1)c1ccc(Cl)cc1", "note": "(stereo not given)", "activation": "54.5% (active)"},
      {"compound": "Cc1ccc(N2CCN(S(=O)(=O)N3CCCCC3)CC2)c(C)c1", "activation": "23.5% (active)"}
    ]}
  ]
}
